Measurements: PMC4242493, “Sequence specificity incompletely defines the genome-wide occupancy of Myc”

Molecular target: Myc;MaxL (Homo sapiens;Homo sapiens, UniProt P01106-1;P61244 1-439;1-160, |)
Assay: universal protein-binding microarray (PBM); PBS-based mixture, 10 nM His-tagged protein dimer, 2% milk, 200 ng/uL BSA, 50 ng/uL salmon testes DNA, 0.02% TX-100; detection with Alexa 488 anti-His antibody;; high values mean tight binding;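 also: fluorescence intensity normalized to that of the highest-ranked 8-mer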
Conditions: protein: recombinant;recombinant; tags: C-terminal His-tag (pET21a);C-terminal His-tag (pET21a); copies: 1;1; dsDNA, one strand shown

Chain of Myc;MaxL (P01106 16-454, chain 1 of 2): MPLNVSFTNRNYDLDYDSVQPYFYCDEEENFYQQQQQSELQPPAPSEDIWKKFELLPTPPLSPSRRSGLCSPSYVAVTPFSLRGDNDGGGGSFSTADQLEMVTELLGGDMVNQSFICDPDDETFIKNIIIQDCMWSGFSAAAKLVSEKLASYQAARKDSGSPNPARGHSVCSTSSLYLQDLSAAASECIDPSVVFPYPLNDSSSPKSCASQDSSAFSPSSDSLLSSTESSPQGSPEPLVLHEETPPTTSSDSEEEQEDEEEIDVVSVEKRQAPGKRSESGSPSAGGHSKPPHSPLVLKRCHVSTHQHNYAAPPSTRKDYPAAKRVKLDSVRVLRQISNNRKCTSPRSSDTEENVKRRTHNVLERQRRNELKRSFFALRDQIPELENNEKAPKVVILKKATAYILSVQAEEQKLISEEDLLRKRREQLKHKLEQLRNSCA
Chain of Myc;MaxL (P61244 whole entry, chain 2 of 2): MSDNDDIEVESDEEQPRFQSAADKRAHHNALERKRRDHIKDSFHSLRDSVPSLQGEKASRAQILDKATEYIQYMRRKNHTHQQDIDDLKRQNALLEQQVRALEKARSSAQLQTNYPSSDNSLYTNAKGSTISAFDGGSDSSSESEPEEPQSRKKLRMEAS

First: CACGTGCG
Second: AGCACGTG
The binding signal of the first is lower: 0.798 normalized occupancy for the first, 0.947 normalized occupancy for the second.

First: CACGTGTC
Second: CACGTGGG
The binding signal of the first is higher: 0.761 normalized occupancy for the first, 0.757 normalized occupancy for the second.

Going from CCACGTGG to CACGTGGC, the binding signal falls from 0.959 normalized occupancy to 0.927 normalized occupancy.

Going from ACACGTGC to CACGTGGA, the binding signal rises from 0.766 normalized occupancy to 0.81 normalized occupancy.

Going from CCACGTGC to ACACGTGT, the binding signal falls from 0.978 normalized occupancy to 0.833 normalized occupancy.

Going from ACCACGTG to ACACGTGG, the binding signal rises from 0.875 normalized occupancy to 0.895 normalized occupancy.

First: AACACGTG
Second: CACGTGCC
The binding signal of the first is higher: 0.784 normalized occupancy for the first, 0.732 normalized occupancy for the second.
